Results: PubChem BioAssay (NCATS)
Inconclusive results are not listed. Values without a mark were called inactive. The source made the active and inactive calls. The call rests on the fitted dose curve; in most records, active means well fitted curve in the direction sought with a large enough effect; inconclusive means small, poorly fitted or top-dose-only effect, or another doubt; inactive means no such curve, though single readings can be large; an effect the other way counts as inactive or inconclusive.

Target: N-terminal Xaa-Pro-Lys N-methyltransferase 1 (Homo sapiens) (UniProt Q9BV86)
Sequence (Q9BV86 whole entry, looked up): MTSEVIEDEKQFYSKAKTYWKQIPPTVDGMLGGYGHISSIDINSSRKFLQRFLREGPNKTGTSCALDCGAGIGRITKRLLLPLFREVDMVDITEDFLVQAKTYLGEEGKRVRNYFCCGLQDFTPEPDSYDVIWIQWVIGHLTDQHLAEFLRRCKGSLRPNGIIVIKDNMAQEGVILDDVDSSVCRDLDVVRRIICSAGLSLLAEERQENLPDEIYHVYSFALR
Experiment: qHTS Assay for Inhibitors of N-terminal methyltransferase 1 (NTMT1): LOPAC validation of the NTMT1 SAHH-coupled ThioGlo3 Assay (AID 1347143);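 further: SAH from peptide methylation measured as thiol fluorescence via SAHH coupling and ThioGlo3; nearly all actives have a fitted effect of over 70% in size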; on activity change, negative = inhibition: on the % scale 0 is the no-effect control and ±100 the full control effect
Conditions: recombinant NTMT1, SAHH-coupled ThioGlo3 fluorescence; series mostly up to 114 µM; activity change, negative = inhibition: at the top concentration
Summary of the method: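 Recombinant human NTMT1 (125nM) was pre-incubated 1 min at room temperature with compounds over a concentration range, then a mix of 100uM SAM, 10uM SAHH and 15uM ThioGlo3 (concentrations in added reagent) was added. ThioGlo3 fluorescence (ex 340/em 450nm) after 30 min was normalized to the initial reading.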
Potency means the concentration at half of the fitted maximal effect.

Row | SMILES | activity change, negative = inhibition [%] | Potency
1 | Cn1c(=O)c2[nH]cnc2n(C)c1=O | -3.17 | –
2 | OCCN(CCO)c1nc(N2CCCCC2)c2nc(N(CCO)CCO)nc(N3CCCCC3)c2n1 | – | 79.4 µM (active)
3 | CCN1CCCC1CNC(=O)c1cc(S(=O)(=O)CC)c(N)cc1OC (stereo not given) | -10.7 | –
4 | CCOC(=O)C(C)(C)Oc1ccc(Cl)cc1 | -19.3 | –
5 | Nc1nc2c(ncn2COC(CO)CO)c(=O)[nH]1 | -15.2 | –
6 | CC12CC3CC(C)(C1)CC(N)(C3)C2 | -2.57 | –
7 | Cc1cc(C(C)(C)C)c(O)c(C)c1CC1=NCCN1 | -11 | –
8 | Cc1cc(C(C)(C)C)cc(C)c1CC1=NCCN1 | -18.5 | –
9 | O=C(C1CCCCC1)N1CC(=O)N2CCc3ccccc3C2C1 (stereo not given) | -9.6 | –
10 | COc1ccc(CCN(C)CCCC(C#N)(c2ccc(OC)c(OC)c2)C(C)C)cc1OC (stereo not given) | -20.3 | –
11 | NCCc1cnc[nH]1 | -21 | –
12 | Fc1ccc([C@@H]2CCNC[C@H]2COc2ccc3c(c2)OCO3)cc1 | -25.8 | –
13 | CN(CCOc1ccc(NS(C)(=O)=O)cc1)CCc1ccc(NS(C)(=O)=O)cc1 | -15.1 | –
14 | CC[N+](CC)(CC)CCOc1cccc(OCC[N+](CC)(CC)CC)c1OCC[N+](CC)(CC)CC | – | 44.7 µM (active)
15 | CCOC(=O)Nc1ccc(NCc2ccc(F)cc2)nc1N | – | 50.1 µM (active)
16 | Clc1ccc2c(c1)C(N1CCNCC1)=Nc1ccccc1O2 | -16.7 | –
17 | CC(C)(Oc1ccc(C2CC2(Cl)Cl)cc1)C(=O)O (stereo not given) | -8.04 | –
18 | Cc1ccc(C(=O)Nc2ccc(S(=O)(=O)O)c3cc(S(=O)(=O)O)cc(S(=O)(=O)O)c23)cc1NC(=O)c1cccc(NC(=O)Nc2cccc(C(=O)Nc3cc(C(=O)Nc4ccc(S(=O)(=O)O)c5cc(S(=O)(=O)O)cc(S(=O)(=O)O)c45)ccc3C)c2)c1 | 0.198 | –
19 | CN1CCC(=C2c3ccccc3C=Cc3ccccc32)CC1 | -15.9 | –
20 | CCc1cccc2c3c([nH]c12)C(CC)(CC(=O)O)OCC3 (stereo not given) | -17.1 | –
21 | CN(C)CCOC(c1ccccc1)c1ccccc1 | -10.7 | –
22 | COc1cc2nc(N(C)CCCNC(=O)C3CCCO3)nc(N)c2cc1OC (stereo not given) | – | 39.8 µM (active)

Target: Furin (Homo sapiens) (UniProt P09958)
Sequence (P09958 whole entry, looked up): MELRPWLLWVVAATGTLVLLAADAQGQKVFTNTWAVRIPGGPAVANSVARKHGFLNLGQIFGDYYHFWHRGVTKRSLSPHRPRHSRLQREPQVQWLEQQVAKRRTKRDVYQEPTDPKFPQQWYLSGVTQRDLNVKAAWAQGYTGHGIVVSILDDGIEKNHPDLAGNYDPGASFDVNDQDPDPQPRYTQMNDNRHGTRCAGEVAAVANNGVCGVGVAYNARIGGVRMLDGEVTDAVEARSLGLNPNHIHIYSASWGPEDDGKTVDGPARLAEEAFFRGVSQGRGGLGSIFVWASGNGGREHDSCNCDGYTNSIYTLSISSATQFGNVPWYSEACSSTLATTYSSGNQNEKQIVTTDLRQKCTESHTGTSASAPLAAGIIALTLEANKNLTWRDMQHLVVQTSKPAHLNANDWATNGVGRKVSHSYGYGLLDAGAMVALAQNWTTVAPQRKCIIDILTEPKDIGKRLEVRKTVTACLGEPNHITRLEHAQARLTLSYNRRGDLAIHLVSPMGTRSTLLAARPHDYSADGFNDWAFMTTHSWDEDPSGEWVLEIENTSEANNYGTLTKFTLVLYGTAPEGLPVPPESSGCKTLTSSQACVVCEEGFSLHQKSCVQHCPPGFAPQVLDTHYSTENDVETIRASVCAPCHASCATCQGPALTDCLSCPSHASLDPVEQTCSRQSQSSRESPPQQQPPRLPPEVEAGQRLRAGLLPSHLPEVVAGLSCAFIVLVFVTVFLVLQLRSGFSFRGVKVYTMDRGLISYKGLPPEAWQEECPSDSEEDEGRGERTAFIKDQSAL
Experiment: Furin counterscreen qHTS for Zika virus inhibitors (AID 1347149); further: nearly all actives have a fitted effect of over 70% in size;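 on activity change, negative = inhibition: purified recombinant full-length human furin enzyme at 5 nM; fluorescence gain from furin cutting a BOC-RVRR-AMC peptide substrate over 15 min; top concentration of the series differs between compounds; plate controls were no-inhibitor control for no effect and no-enzyme control for full effect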
Conditions: furin enzymatic counterscreen, fluorogenic substrate; series mostly up to 57.5 µM; activity change, negative = inhibition: at the top concentration
Summary of the method: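 Fluorogenic cleavage of BOC-RVRR-AMC (2 microM final, Km ~15 µM) was monitored (ex 340, em 450 nm) at 37C after 15 min RT preincubation of 5 nM furin with compounds in HEPES pH 7.0 buffer with CaCl2 and Triton X-100. Percent inhibition was fitted to a 4-parameter Hill curve.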

Row | SMILES | activity change, negative = inhibition [%] | Potency
23 | O=C(c1ccc(F)cc1)C1CCN(CCn2c(=O)[nH]c3ccccc3c2=O)CC1 | -3 | –
24 | Cn1ccc2cc3c(cc21)CCN3C(=O)Nc1cccnc1 | – | 21.5 µM (active)
25 | C[C@H]1c2cccc(O)c2C(O)=C2C(=O)[C@]3(O)C(O)=C(C(N)=O)C(=O)[C@@H](N(C)C)[C@@H]3[C@@H](O)[C@@H]21 | -14 | –

Tested on: Zika virus NS2B-NS3 protease (unlinked)
Experiment: Optimization of GU AMC qHTS for Zika virus inhibitors: Unlinked NS2B-NS3 protease assay (AID 1347151); further: nearly all actives have a fitted effect of over 80% in size;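 on activity change, negative = inhibition: 0% = no-inhibitor control and -100% = no-enzyme control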
Conditions: recombinant ZIKV NS2B-NS3 protease, fluorogenic AMC substrate; series mostly up to 52.5 µM; activity change, negative = inhibition: at the top concentration
Summary of the method: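 Percent inhibition is derived from the 15-min change in AMC fluorescence, normalized against no-inhibitor and no-enzyme controls, then fitted to a 4-parameter Hill curve. Aprotinin was the intraplate control.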

Row | SMILES | activity change, negative = inhibition [%] | Potency
26 | Cn1c(=O)c2[nH]cnc2n(C)c1=O | 9.11 | –
27 | OCCN(CCO)c1nc(N2CCCCC2)c2nc(N(CCO)CCO)nc(N3CCCCC3)c2n1 | – | 26.7 µM (active)
28 | CCN1CCCC1CNC(=O)c1cc(S(=O)(=O)CC)c(N)cc1OC (stereo not given) | -6.79 | –
29 | CCOC(=O)C(C)(C)Oc1ccc(Cl)cc1 | 0.949 | –
30 | Nc1nc2c(ncn2COC(CO)CO)c(=O)[nH]1 | 7.44 | –
31 | CC12CC3CC(C)(C1)CC(N)(C3)C2 | 1.68 | –
32 | Cc1cc(C(C)(C)C)c(O)c(C)c1CC1=NCCN1 | 10.2 | –
33 | COc1ccccc1OCC(O)CN1CCN(CC(=O)Nc2c(C)cccc2C)CC1 (stereo not given) | -3.01 | –
34 | Cc1cc(C(C)(C)C)cc(C)c1CC1=NCCN1 | 5.92 | –
35 | O=C(C1CCCCC1)N1CC(=O)N2CCc3ccccc3C2C1 (stereo not given) | -1.13 | –
36 | COc1ccc(CCN(C)CCCC(C#N)(c2ccc(OC)c(OC)c2)C(C)C)cc1OC (stereo not given) | 12.2 | –
37 | NCCc1cnc[nH]1 | -2.93 | –
38 | CNCCCC12CCC(c3ccccc31)c1ccccc12 | 30.7 | –
39 | Fc1ccc([C@@H]2CCNC[C@H]2COc2ccc3c(c2)OCO3)cc1 | 24.3 | –
40 | CN1CCN(C2=Nc3cc(Cl)ccc3Nc3ccccc32)CC1 | -3.61 | –
41 | CN(CCOc1ccc(NS(C)(=O)=O)cc1)CCc1ccc(NS(C)(=O)=O)cc1 | -5.18 | –
42 | CC[N+](CC)(CC)CCOc1cccc(OCC[N+](CC)(CC)CC)c1OCC[N+](CC)(CC)CC | -0.0299 | –
43 | Clc1ccc2c(c1)C(N1CCNCC1)=Nc1ccccc1O2 | 3.27 | –
44 | CN1CCN2c3ccccc3Cc3ccccc3C2C1 (stereo not given) | 1.05 | –
45 | CC(C)(Oc1ccc(C2CC2(Cl)Cl)cc1)C(=O)O (stereo not given) | -0.588 | –
46 | Cc1ccc(C(=O)Nc2ccc(S(=O)(=O)O)c3cc(S(=O)(=O)O)cc(S(=O)(=O)O)c23)cc1NC(=O)c1cccc(NC(=O)Nc2cccc(C(=O)Nc3cc(C(=O)Nc4ccc(S(=O)(=O)O)c5cc(S(=O)(=O)O)cc(S(=O)(=O)O)c45)ccc3C)c2)c1 | – | 16.8 µM (active)
47 | CN1CCC(=C2c3ccccc3C=Cc3ccccc32)CC1 | 6.17 | –
48 | CCc1cccc2c3c([nH]c12)C(CC)(CC(=O)O)OCC3 (stereo not given) | 12.7 | –
49 | CN(C)CCOC(c1ccccc1)c1ccccc1 | 7.08 | –
50 | C[C@](N)(Cc1ccc(O)c(O)c1)C(=O)O | 2.34 | –
51 | COc1cc2nc(N(C)CCCNC(=O)C3CCCO3)nc(N)c2cc1OC (stereo not given) | – | 26.7 µM (active)

Tested on: Zika virus NS2B-NS3 protease (linked construct)
Experiment: Confirmatory screen NINDS AMC qHTS for Zika virus inhibitors (AID 1347152); further: nearly all actives have a fitted effect of over 70% in size;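 on activity change, negative = inhibition: AMC fluorescence gain from cleaved Bz-Nle-KRR-AMC substrate over 15 min; top concentration of the series differs between compounds; 0% = no-inhibitor control and -100% = no-enzyme control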
Conditions: Purified linked NS2B-NS3, AMC substrate fluorescence; series mostly up to 56.6 µM; activity change, negative = inhibition: at the top concentration
Summary of the method: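 In this dose-response qHTS, AMC release from 10 microM Bz-Nle-KRR-AMC by 1 nM linked protease is measured over 15 minutes (about 20% conversion) at pH 8.0. Percent inhibition is fitted to a 4-parameter Hill curve.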

Row | SMILES | activity change, negative = inhibition [%] | Potency
52 | O=C(c1ccc(F)cc1)C1CCN(CCn2c(=O)[nH]c3ccccc3c2=O)CC1 | 4.06 | –
53 | Cn1ccc2cc3c(cc21)CCN3C(=O)Nc1cccnc1 | – | 24.1 µM (active)
54 | CCOC(=O)Nc1ccc(NCc2ccc(F)cc2)nc1N | -13.1 | –
55 | C[C@H]1c2cccc(O)c2C(O)=C2C(=O)[C@]3(O)C(O)=C(C(N)=O)C(=O)[C@@H](N(C)C)[C@@H]3[C@@H](O)[C@@H]21 | -15.2 | –
